Values without a mark were called inactive. Calls of active or inactive are those of the source. Rule as the data show it: active = inhibition above about 30%; inactive = the rest.
What follows are compounds tested on transactivating tegument protein VP16 (Human herpesvirus 1), Gal4-VP16 luciferase reporter (assay: repression of VP16-driven luciferase reporter – cell-based, luminescence, high throughput, counter-screen for SRC3 inhibitor project (AID 588794)). Conditions: mammalian cells, at 3.6 µM, stronger effect = higher value.
`COc1ccc(-c2c[n+]3c(n2-c2ccccc2)SCC3)cc1` showed an inhibition of 14.3%.
`CCOC(=O)C(=Cc1ccccc1)C(=O)c1ccccc1` was tested, and the inhibition was 33.6% (active).
For `CCC(=O)Oc1c(C(=O)CC)cc2c(C)cc(=O)oc2c1C`, the inhibition was 17.6%.
With `CC(=O)N(C(C)=O)c1ncc2c([nH]c3ccccc32)c1C#N` the inhibition was 30.6% (active).
In the case of `CCOC(=O)C(=Cc1cc(=O)c(OC)co1)C(=O)OCC`, the inhibition is reported as 52.1% (active).
`COCC(C)n1c(C)cc(C(=O)COC(=O)c2cc(=O)[nH]c3ccccc23)c1C` (configuration not stated) gave an inhibition of -15.5%.
In the case of `CCN(CC)c1ccc2cc(NC(=O)CCC(=O)O)c(=O)oc2c1`, the inhibition is reported as 42.9% (active).
Compound `COc1cc(/C=C2\SC(N)=NC2=O)cc(OC)c1` has an inhibition of 27.3%.
With `O=C(CCl)N1N=C(c2cccs2)CC1c1ccco1` (configuration not stated) the inhibition was 6.29%.
`COc1ccc(OC)c(/C=C/c2ccnc3ccccc23)c1` was tested, and the inhibition was 54.2% (active).
`CC12CCC(C(=O)N/N=C/c3ccc(O)cc3O)(OC1=O)C2(C)C` (configuration not stated) showed an inhibition of 16.8%.
With `CCOc1ccc(-n2c(C)c(C(C)=O)c3cc(OC(C)=O)ccc32)cc1` the inhibition was 44.5% (active).
For `COc1ccc(C(C(=O)NC2CCCCC2)N(C(=O)CCl)c2ccc(C)cc2)cc1` (configuration not stated), the inhibition was 52.9% (active).
`NC(=O)C(C(=O)/C=C/c1ccc(Cl)cc1)=C1SCCS1` was tested, and the inhibition was 36.6% (active).
With `Cc1sc2ncnc(N3CCC(C(=O)Nc4ccccc4C(C)(C)C)CC3)c2c1C` the inhibition was 27.6%.
With `COc1ccc(C)cc1N=Nc1ccc(O)c2ncccc12` the inhibition was -10.3%.
`Cn1c(CC(=O)Nc2ccc(Cl)c(Cl)c2)nnc1SCC(=O)N1CCN(c2ccccc2)CC1` showed an inhibition of 12.5%.

— PubChem BioAssay
